Results on 18 compounds are retold here after PubChem BioAssay (EPA / NIEHS).

Records with an inconclusive call do not appear. Activity calls are given as the source filed them. The calls were made as follows, unless noted: active = hit-call score of the fitted dose curve at least 0.9, where 1 is the maximum; inconclusive = response in the unintended direction; inactive = score below 0.9.

In assay [1] the test system is Sodium/Iodide Symporter (NIS), SLC5A5 (gene 6528). Nature of the assay: CPHEA_Stoker_NIS_Inhibition_RAIU: CPHEA's Radioactive Iodide Uptake (RAIU) Assay for Sodium/Iodide Symporter (NIS) Inhibition, Stoker and Laws Labs (AID 2283841). The procedure, abridged: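 Iodide uptake through human NIS is measured in an engineered HEK293T line. Cells take up 125I (329pM final) for 2 hours at room temperature alongside chemicals at 0.001–100uM. Retained radioactivity is counted, and the signal is expressed against DMSO controls.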

Assay [2] can be described thus: ATG_XTT_Cytotoxicity_XSP1: Cytotoxicity Assessment in the Attagene TRANS-FACTORIAL Multi-Species (XSP1) HepG2 Assay (AID 2283810). The procedure, abridged:
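XTT viability readout taken at 24 hours post-dosing in HepG2 liver cells co-treated with 3 nM 6-alpha-fluorotestosterone. Signal loss relative to DMSO controls reflects cytotoxicity.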

Assay [3] can be described thus: ATG_M_06_XSP2: Attagene TRANS-FACTORIAL Multi-Species (XSP2) HepG2 Assay for M06 Transcription Factor (Internal Marker) (AID 2283811).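 Also: hits are increases in signal above the DMSO baseline.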 In a few lines: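 HepG2 cells transiently transfected with GAL4-UAS multiple reporter units, medium containing 3 nM 6-alpha-fluorotestosterone and 1.5 nM norgestrel; reporter mRNA measured 24 hours post-dosing by RT-PCR and capillary electrophoresis. Internal background marker, gain of signal vs DMSO.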

Assay [4] deals with turtle Estrogen Receptor (ERa), gene 101933533. Kind of assay: ATG_trERa_XSP2: Attagene TRANS-FACTORIAL Multi-Species (XSP2) HepG2 Assay for turtle Estrogen Receptor (ERa) (AID 2283812).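 Also: human HepG2 liver cells transiently expressing turtle ERa-Gal4 chimeric receptor; actives raise reporter signal above DMSO so AC50 reflects agonist activity.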 The procedure, abridged: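 HepG2 cells transiently transfected with GAL4-UAS reporter units expressing turtle ERa-Gal4 chimera. Reporter mRNA measured after 24 h dosing by RT-PCR, fluorescent labelling and capillary electrophoresis; gain of signal fitted versus DMSO.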

The target of assay [5] is Estrogen receptor beta (Homo sapiens) (UniProt Q92731). Nature of the assay: ATG_hERb_XSP2: Attagene TRANS-FACTORIAL Multi-Species (XSP2) HepG2 Assay for human Estrogen Receptor (ERb) (AID 2283813).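 Also: actives raise reporter mRNA above DMSO so AC50 reflects agonist induction.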 The procedure, abridged:
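HepG2 cells transiently transfected with GAL4-UAS reporter units and chimeric human ERb-Gal4, 24 h exposure. Reporter mRNA quantified by RT-PCR with FAM labelling, HpaI digestion and capillary electrophoresis; gain of signal versus DMSO.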

For assay [6], the target named is GAL4 Transcription Factor (Internal Marker), GAL4 (gene 855828) (UniProt P04386). Nature of the assay: ATG_GAL4_XSP2: Attagene TRANS-FACTORIAL Multi-Species (XSP2) HepG2 Assay for GAL4 Transcription Factor (Internal Marker) (AID 2283814).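 Also: GAL4 reporter mRNA background control in MRTU transfected cells not a receptor target.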 In a few lines: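 HepG2 cells transiently transfected with GAL4-UAS reporter units, stimulated with 3 nM 6-alpha-fluorotestosterone plus 1.5 nM norgestrel, dosed 24 h. Reporter mRNA by RT-PCR/capillary electrophoresis; gain-of-signal fit versus DMSO, background control.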

For assay [7], the target named is chicken Estrogen Receptor (ERa), ESR1 (gene 396099) (UniProt P06212). Kind of assay: ATG_chERa_XSP2: Attagene TRANS-FACTORIAL Multi-Species (XSP2) HepG2 Assay for chicken Estrogen Receptor (ERa) (AID 2283817).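 Also: actives raise reporter signal above DMSO so AC50 reflects ER activation.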 The procedure, abridged: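 Transiently transfected HepG2 cells expressing chimeric chicken ERa-GAL4 reporter units, dosed 24 h with 3 nM 6-alpha-fluorotestosterone and 1.5 nM norgestrel present. Reporter mRNA measured by RT-PCR and capillary electrophoresis; gain-of-signal fitted relative to DMSO.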

The subject of assay [8] is zebrafish Estrogen Receptor (ER2a), gene 317734. Nature of the assay: ATG_zfER2a_XSP2: Attagene TRANS-FACTORIAL Multi-Species (XSP2) HepG2 Assay for zebrafish Estrogen Receptor (ER2a) (AID 2283818).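 Also: hits raise reporter mRNA so AC50 reflects activation of zebrafish ER2a.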 The procedure, abridged: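 HepG2 cells transiently transfected with GAL4-UAS reporter units and chimeric zebrafish ER2a-Gal4, exposed 24 h; medium contains 3 nM 6-alpha-fluorotestosterone and 1.5 nM norgestrel. Reporter mRNA quantified by RT-PCR, HpaI digestion, capillary electrophoresis; gain versus DMSO.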

In assay [9] the test system is frog Estrogen Receptor (ER), gene 398734. Kind of assay: ATG_frER1_XSP2: Attagene TRANS-FACTORIAL Multi-Species (XSP2) HepG2 Assay for frog Estrogen Receptor (ER) (AID 2283821).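 Also: hits raise reporter mRNA above DMSO baseline so potency means agonist or activator.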 The procedure, abridged: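 HepG2 cells transiently transfected with GAL4-UAS reporter units expressing a chimeric frog ER-Gal4 protein; 24 h exposure. Reporter mRNA quantified by RT-PCR, fluorescent labelling and capillary electrophoresis; gain of signal fitted against DMSO baseline.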

Assay [10] concerns zebrafish Estrogen Receptor (ER2b), gene 317733. Kind of assay: ATG_zfER2b_XSP2: Attagene TRANS-FACTORIAL Multi-Species (XSP2) HepG2 Assay for zebrafish Estrogen Receptor (ER2b) (AID 2283823).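 Also: fitted upward as reporter gain over DMSO so potency reflects activation.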 In a few lines: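 Cells used were HepG2, transiently transfected with chimeric nuclear receptor-Gal4 reporter units. After 24 h of chemical treatment, reporter transcripts were amplified by RT-PCR, labelled and sized by capillary electrophoresis, with induction analysed relative to DMSO.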

The subject of assay [11] is frog Estrogen Receptor (ER2), gene 100174814. Nature of the assay: ATG_frER2_XSP2: Attagene TRANS-FACTORIAL Multi-Species (XSP2) HepG2 Assay for frog Estrogen Receptor (ER2) (AID 2283828). The procedure, abridged: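 HepG2 cells transiently transfected with multiplexed GAL4-UAS reporter units expressing chimeric frog ER2–Gal4 protein; reporter mRNA measured 24 h after chemical dosing by RT-PCR, fluorescent labeling and capillary electrophoresis. Gain-of-signal fitted relative to DMSO baseline.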

The target of assay [12] is Peroxisome proliferator-activated receptor gamma (Homo sapiens) (UniProt P37231). Nature of the assay: ATG_hPPARg_XSP2: Attagene TRANS-FACTORIAL Multi-Species (XSP2) HepG2 Assay for human Peroxisome Proliferator-activated Receptor gamma (PPARg) (AID 2283829).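 Also: actives raise reporter mRNA above DMSO so AC50 reflects PPARg activation.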 In a few lines:
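After transfecting HepG2 with GAL4-UAS reporter constructs, cells are dosed for 24 h; total RNA is reverse-transcribed, PCR-amplified, FAM-labeled, HpaI-digested and resolved by capillary electrophoresis. Activity is measured as mRNA induction relative to DMSO.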

For assay [13], the target named is Nuclear receptor subfamily 1 group I member 2 (Mus musculus) (UniProt O54915). Nature of the assay: ATG_mPXR_XSP2: Attagene TRANS-FACTORIAL Multi-Species (XSP1) HepG2 Assay for mouse Pregnane X Receptor (PXR) (AID 2283831). In a few lines:
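Reporter transcripts were quantified by RT-PCR, FAM primer extension, HpaI digestion and capillary electrophoresis after 24 h of chemical exposure in transiently transfected HepG2 cells carrying chimeric receptor-GAL4 constructs; DMSO served as baseline.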

The target in assay [14] is zebrafish Thyroid Hormone Receptor alpha (TRa), thraa (gene 30670) (UniProt Q98867). Kind of assay: ATG_zfTRa_XSP2: Attagene TRANS-FACTORIAL Multi-Species (XSP1) HepG2 Assay for zebrafish Thyroid Hormone Receptor alpha (TRa) (AID 2283832).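 Also: actives raise zebrafish TRa-Gal4 reporter transcript above DMSO baseline.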 The procedure, abridged:
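Chimeric receptor-Gal4 activity was assessed in transfected human liver HepG2 cells 24 h after dosing, using reporter transcript levels detected by RT-PCR and capillary electrophoresis. DMSO served as baseline.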

In assay [15] the test system is turtle Thyroid Hormone Receptor, alpha (TRa), gene 101949057. Kind of assay: ATG_trTRa_XSP2: Attagene TRANS-FACTORIAL Multi-Species (XSP1) HepG2 Assay for turtle Thyroid Hormone Receptor, alpha (TRa) (AID 2283834).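 Also: hits raise reporter mRNA over the DMSO baseline so AC50 marks activators.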 The procedure, abridged:
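Transfection of HepG2 with multiple reporter transcription units, then chemical dosing for 24 h. Total RNA was reverse-transcribed, reporter sequences PCR-amplified and FAM-labelled, then sized by capillary electrophoresis. DMSO served as baseline.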

A short description of assay [16]: ATG_M_61_XSP2: Attagene TRANS-FACTORIAL Multi-Species (XSP2) HepG2 Assay for M61 Transcription Factor (Internal Marker) (AID 2283835; active = hit-call score of the fitted dose curve at least 0.9, where 1 is the maximum; inactive = score below 0.9;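 also: active means a rise in signal above the DMSO baseline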). In a few lines:
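HepG2 cells transiently transfected with multiple GAL4-UAS reporter units; reporter mRNA measured 24 h after dosing by RT-PCR, fluorescent labelling and capillary electrophoresis. Medium contained 3 nM 6-alpha-fluorotestosterone and 1.5 nM norgestrel; internal marker, DMSO baseline.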

The target of assay [17] is zebrafish Thyroid Hormone Receptor beta (TRb), thrb (gene 30607) (UniProt Q9PVE4). Nature of the assay: ATG_zfTRb_XSP2: Attagene TRANS-FACTORIAL Multi-Species (XSP1) HepG2 Assay for zebrafish Thyroid Hormone Receptor beta (TRb) (AID 2283836). The procedure, abridged: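 Fluorescence of labelled reporter cDNA fragments, separated by capillary electrophoresis, gives mRNA induction from exogenous NR-Gal4 chimeras in transiently transfected HepG2 cells after 24 h dosing; 3 nM 6-alpha-fluorotestosterone and 1.5 nM norgestrel included in the run.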

The target in assay [18] is human Thyroid hormone Receptor beta (TRb), THRB (gene 7068) (UniProt P10828). Kind of assay: ATG_hTRb_XSP2: Attagene TRANS-FACTORIAL Multi-Species (XSP2) HepG2 Assay for human Thyroid hormone Receptor beta (TRb) (AID 2283840).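 Also: actives raise reporter mRNA so potency reflects agonist-like gain of signal.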 The procedure, abridged: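 Transient transfection of human HepG2 with multi-species NR-Gal4/GAL4-UAS reporter constructs; 24 h compound treatment; RNA isolation, reverse transcription, PCR and HpaI digest; capillary electrophoresis of labeled fragments; activity fitted upward versus DMSO.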

A short description of assay [19]: CEETOX_H295R_11DCORT_noMTC: CeeTox H295R High-throughput Steroidogenesis Assay for 11-Deoxycortisol (11DCORT), maximum tolerated concentration (MTC) filtered results only (AID 2283911; active = hit-call score of the fitted dose curve at least 0.9, where 1 is the maximum; inactive = score below 0.9). To be noted: actives raise or lower the signal. The procedure, abridged: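 Steroidogenesis was stimulated in H295R cells with 10 uM forskolin for 48 h before a 48 h chemical exposure. Secreted 11-deoxycortisol was measured by tandem mass spectrometry and fitted bidirectionally against DMSO controls.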

The nature of assay [20]: CEETOX_H295R_OHPREG_noMTC: CeeTox H295R High-throughput Steroidogenesis Assay for OH-Pregnenolone (OHPREG), maximum tolerated concentration (MTC) filtered results only (AID 2283912; active = hit-call score of the fitted dose curve at least 0.9, where 1 is the maximum; inactive = score below 0.9). To be noted: actives raise or lower the signal. In a few lines: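 H295R cells prestimulated 48 h with 10 uM forskolin, then exposed 48 h to compound (0.1% DMSO). 17alpha-hydroxypregnenolone in medium measured by MTBE extraction and HPLC-MS/MS; bidirectional fit vs DMSO, concentrations not MTT/MTC-filtered.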

Sequence of Peroxisome proliferator-activated receptor gamma (Homo sapiens) (P37231 whole entry, looked up, the tested form may be a part): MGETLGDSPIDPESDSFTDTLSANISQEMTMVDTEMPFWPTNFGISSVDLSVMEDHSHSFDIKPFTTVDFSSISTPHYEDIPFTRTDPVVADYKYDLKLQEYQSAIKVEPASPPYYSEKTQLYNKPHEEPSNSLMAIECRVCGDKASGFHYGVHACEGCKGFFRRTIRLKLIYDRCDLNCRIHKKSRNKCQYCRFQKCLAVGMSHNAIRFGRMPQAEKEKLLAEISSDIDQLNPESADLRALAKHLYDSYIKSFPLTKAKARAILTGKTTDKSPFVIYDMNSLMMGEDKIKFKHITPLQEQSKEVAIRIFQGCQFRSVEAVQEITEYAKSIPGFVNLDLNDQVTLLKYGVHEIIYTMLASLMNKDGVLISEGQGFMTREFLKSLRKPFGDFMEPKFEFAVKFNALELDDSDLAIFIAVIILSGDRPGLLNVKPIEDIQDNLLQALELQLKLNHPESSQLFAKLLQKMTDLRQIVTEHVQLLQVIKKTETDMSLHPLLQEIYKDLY
Sequence of Nuclear receptor subfamily 1 group I member 2 (Mus musculus) (O54915 whole entry, looked up, the tested form may be a part): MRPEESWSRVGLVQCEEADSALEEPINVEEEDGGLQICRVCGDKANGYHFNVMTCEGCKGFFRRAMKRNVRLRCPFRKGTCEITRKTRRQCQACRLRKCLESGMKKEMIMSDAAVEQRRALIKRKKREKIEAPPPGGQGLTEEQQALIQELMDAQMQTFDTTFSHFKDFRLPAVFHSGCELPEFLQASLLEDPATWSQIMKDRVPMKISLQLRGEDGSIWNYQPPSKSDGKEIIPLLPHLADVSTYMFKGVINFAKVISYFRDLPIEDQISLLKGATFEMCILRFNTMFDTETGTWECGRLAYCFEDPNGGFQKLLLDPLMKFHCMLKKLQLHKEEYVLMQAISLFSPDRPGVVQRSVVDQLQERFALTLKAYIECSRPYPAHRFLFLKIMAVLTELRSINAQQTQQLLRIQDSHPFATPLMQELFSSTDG
Sequence of human Thyroid hormone Receptor beta (TRb), THRB (gene 7068) (P10828 whole entry, looked up, the tested form may be a part): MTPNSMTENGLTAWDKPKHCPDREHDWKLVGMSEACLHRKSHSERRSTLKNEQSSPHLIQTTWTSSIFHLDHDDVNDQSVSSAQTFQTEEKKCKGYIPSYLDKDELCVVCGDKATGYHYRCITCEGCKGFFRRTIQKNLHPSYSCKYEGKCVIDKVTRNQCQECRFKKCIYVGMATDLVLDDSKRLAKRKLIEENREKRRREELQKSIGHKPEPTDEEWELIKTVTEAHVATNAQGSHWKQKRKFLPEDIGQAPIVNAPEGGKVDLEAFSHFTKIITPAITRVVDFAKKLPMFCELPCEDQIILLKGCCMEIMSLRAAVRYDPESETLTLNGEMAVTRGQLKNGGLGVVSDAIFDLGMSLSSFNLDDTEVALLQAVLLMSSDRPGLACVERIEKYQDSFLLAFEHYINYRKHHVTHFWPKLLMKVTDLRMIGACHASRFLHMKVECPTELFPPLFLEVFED
Sequence of chicken Estrogen Receptor (ERa), ESR1 (gene 396099) (P06212 whole entry, looked up, the tested form may be a part): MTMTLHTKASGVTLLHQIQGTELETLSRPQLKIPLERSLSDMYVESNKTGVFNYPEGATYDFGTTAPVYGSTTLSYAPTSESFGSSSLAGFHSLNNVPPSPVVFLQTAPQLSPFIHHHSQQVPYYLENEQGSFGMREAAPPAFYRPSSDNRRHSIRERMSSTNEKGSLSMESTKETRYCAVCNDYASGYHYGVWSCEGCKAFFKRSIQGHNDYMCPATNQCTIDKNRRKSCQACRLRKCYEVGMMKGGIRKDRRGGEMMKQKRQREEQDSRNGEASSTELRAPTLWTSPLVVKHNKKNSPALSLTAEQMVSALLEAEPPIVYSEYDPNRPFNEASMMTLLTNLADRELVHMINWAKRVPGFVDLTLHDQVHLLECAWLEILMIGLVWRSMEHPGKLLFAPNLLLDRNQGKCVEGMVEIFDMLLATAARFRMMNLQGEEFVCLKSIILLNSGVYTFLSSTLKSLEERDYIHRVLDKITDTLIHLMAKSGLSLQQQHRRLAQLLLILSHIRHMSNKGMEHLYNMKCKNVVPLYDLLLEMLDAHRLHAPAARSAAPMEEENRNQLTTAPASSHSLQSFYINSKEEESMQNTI
Sequence of zebrafish Thyroid Hormone Receptor alpha (TRa), thraa (gene 30670) (Q98867 whole entry, looked up, the tested form may be a part): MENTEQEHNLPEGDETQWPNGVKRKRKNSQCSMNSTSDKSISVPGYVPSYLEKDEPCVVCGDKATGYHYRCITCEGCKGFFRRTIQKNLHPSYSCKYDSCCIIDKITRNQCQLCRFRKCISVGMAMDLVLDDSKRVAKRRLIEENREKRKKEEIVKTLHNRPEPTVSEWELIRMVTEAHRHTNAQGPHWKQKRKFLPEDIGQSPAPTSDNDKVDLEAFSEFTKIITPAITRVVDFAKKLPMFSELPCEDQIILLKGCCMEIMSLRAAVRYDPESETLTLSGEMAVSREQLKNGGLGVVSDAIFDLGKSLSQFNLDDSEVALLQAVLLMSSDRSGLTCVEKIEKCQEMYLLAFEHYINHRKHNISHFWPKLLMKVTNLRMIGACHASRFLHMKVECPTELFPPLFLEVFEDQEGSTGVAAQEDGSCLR
Sequence of zebrafish Thyroid Hormone Receptor beta (TRb), thrb (gene 30607) (Q9PVE4 whole entry, looked up, the tested form may be a part): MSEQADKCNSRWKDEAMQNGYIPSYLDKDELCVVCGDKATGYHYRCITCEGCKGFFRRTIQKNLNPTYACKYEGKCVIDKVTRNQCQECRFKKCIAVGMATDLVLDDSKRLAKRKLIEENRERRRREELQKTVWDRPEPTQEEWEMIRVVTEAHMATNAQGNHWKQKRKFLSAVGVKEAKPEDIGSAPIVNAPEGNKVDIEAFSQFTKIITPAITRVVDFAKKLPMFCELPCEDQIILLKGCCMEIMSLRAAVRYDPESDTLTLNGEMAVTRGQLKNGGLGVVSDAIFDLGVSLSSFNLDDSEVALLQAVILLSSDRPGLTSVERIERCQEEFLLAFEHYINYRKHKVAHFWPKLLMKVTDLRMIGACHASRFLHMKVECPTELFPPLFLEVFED
Sequence of GAL4 Transcription Factor (Internal Marker), GAL4 (gene 855828) (P04386 whole entry, looked up, the tested form may be a part): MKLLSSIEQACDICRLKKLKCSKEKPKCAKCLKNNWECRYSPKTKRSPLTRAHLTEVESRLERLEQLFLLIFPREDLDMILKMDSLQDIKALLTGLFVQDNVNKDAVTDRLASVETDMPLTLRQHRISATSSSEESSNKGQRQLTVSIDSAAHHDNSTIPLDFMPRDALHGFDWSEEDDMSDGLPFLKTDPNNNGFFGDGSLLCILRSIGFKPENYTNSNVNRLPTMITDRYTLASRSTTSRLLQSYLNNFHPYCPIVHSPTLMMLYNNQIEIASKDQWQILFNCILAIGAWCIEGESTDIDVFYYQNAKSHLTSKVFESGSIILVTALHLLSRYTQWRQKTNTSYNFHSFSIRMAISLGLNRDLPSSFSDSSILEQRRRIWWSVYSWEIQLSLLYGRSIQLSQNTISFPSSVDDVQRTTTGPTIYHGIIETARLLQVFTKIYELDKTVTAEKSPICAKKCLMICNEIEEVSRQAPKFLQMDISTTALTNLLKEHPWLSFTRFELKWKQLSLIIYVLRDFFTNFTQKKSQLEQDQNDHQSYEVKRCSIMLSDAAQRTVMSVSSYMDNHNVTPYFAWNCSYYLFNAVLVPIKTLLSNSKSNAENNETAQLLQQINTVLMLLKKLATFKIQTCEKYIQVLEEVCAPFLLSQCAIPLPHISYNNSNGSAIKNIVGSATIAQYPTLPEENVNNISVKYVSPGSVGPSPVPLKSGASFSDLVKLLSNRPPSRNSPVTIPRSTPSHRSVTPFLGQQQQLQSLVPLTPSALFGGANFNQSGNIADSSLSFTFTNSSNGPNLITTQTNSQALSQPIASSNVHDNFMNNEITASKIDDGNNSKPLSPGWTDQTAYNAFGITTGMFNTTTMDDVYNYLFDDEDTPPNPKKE
Sequence of Estrogen receptor beta (Homo sapiens) (Q92731 whole entry, looked up, the tested form may be a part): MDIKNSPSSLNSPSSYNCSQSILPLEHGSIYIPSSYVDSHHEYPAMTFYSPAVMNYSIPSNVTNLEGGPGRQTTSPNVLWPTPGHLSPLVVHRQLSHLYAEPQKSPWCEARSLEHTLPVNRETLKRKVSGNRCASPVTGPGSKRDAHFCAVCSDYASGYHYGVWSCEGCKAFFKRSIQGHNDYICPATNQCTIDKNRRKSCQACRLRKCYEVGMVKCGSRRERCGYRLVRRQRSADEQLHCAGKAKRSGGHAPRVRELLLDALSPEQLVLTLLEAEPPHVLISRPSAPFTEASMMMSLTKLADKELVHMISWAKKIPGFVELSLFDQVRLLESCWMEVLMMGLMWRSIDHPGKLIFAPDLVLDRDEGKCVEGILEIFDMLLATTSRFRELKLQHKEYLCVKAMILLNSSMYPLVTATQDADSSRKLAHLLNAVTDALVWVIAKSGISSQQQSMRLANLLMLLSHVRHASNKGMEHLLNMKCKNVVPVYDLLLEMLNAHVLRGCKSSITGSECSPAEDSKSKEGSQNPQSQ

As to `CCCCC(CC)C(=O)O` (stereo not given), in assay [1], the result was inactive.

Consider `CCCCCCCCCCCC`, for which the outcome in assay [1] was inactive.

Consider `NC(=NCCCCCCN=C(N)/N=C(\N)Nc1ccc(Cl)cc1)/N=C(\N)Nc1ccc(Cl)cc1`, for which the outcome in [1] was inactive.

On to `O=C(O)C(=O)O`, for which the result in assay [1] was inactive.

With `OCC(F)(F)C(F)(F)C(F)(F)C(F)(F)C(F)(F)C(F)(F)C(F)(F)C(F)(F)C(F)(F)C(F)(F)C(F)(F)F`, in assay [1], the outcome was inactive.

`NCCN`: the AC50 in assay [1] is 4180 nM (active).

Regarding `O=C(O)CCC(F)(F)C(F)(F)C(F)(F)C(F)(F)C(F)(F)F`, the result in assay [1] was inactive.

On to `O=C(O)C(F)(F)OC(F)(F)C(F)(F)OC(F)(F)C(F)(F)OC(F)(F)C(F)(F)C(F)(F)C(F)(F)F`, for which, in assay [1], the result was inactive.

Consider `CN(CCO)S(=O)(=O)C(F)(F)C(F)(F)C(F)(F)C(F)(F)C(F)(F)C(F)(F)C(F)(F)C(F)(F)F`, for which the result in assay [1] was inactive.

For the compound `CCCCCCc1ccc(N)cc1`, in assay [1], the result was inactive.

On to `O=C1OC2(c3ccccc31)c1cc(I)c(O)c(I)c1Oc1c2cc(I)c(O)c1I`, for which the AC50 in [1] is 248 nM (active).

`CC(C)c1c(C(=O)Nc2ccccc2)c(-c2ccccc2)c(-c2ccc(F)cc2)n1CC[C@@H](O)C[C@@H](O)CC(=O)O`: in assay [1], the outcome was inactive.

As for `Cc1cc(C(C)(C)C)c(O)c(C(C)(C)C)c1`, the outcome in assay [1] was inactive.

As for `O=C(CC(=O)C(F)(F)C(F)(F)C(F)(F)F)c1cccs1`, the AC50 in assay [1] is 13500 nM (active).

For the compound `C[C@]12CC[C@@H]3c4ccc(O)cc4CC[C@H]3[C@@H]1C[C@@H](O)[C@@H]2O`, the result in [2], in assay [3], in [6], in assay [9], in assay [11] and in [12] was inactive. Further, the compound was called inactive in assay [13], in assay [14], in [15], in assay [16], in [17] and in [18]. Also, the AC50 is 30.6 nM (active) in assay [4]; 10.2 nM (active) in assay [5]; 72.5 nM (active) in [7]; 100 nM (active) in assay [8]; 30.8 nM (active) in [10].

As to `Cc1[nH]nc2c1N=C(c1ccccc1Cl)c1cc([N+](=O)[O-])ccc1N2`, the result in assay [1] was inactive.

As for `Cc1cc(Cc2cc(C)cc(C(C)(C)C)c2O)c(O)c(C(C)(C)C)c1`, the outcome in assay [1] was inactive.

As for `C/C=C/C(=O)C1=C(C)CCCC1(C)C`, the outcome in assay [19] and in assay [20] was inactive.
